# Compounds with a hit are over-represented: about 3.9% of the library has one in this group of screens.
# Wnt bcat act: activates Wnt/beta-catenin signaling in a reporter cell assay; activator, plate reader; activation, % at 9.35 µM; 300,000 tested, 1.2% active; in the data active means activation above about 30%, passing the limit was not always enough;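 further: 0% = neutral control wells and 100% = positive control wells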
# HSF1 inh: HSF1 inhibition; AID 2098; NIH3T3-HGL HSE-luciferase, MG132-induced, luminescence 8 h; hits give low values; 300,000 tested, 0.77% active; activity change, negative = inhibition, % at 7.5 µM (by protocol);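 active means more than half of replicate wells show activity change below -50%, luminescence cut by over half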;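 further: luciferase reports HSF-1 transcriptional activity via heat shock element; 0% = median of DMSO wells and -100% = zero luminescence signal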
# esBAF inh: inhibitors of esBAF chromatin remodeling in mouse ES cells; Bmi1-luciferase knock-in reporter, 24 h; 100% = twice the neutral-well signal; AID 602393; 350,000 tested, 2% active; reporter increase, % at 12.5 µM; in the data active means activation above about 40%;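 further: 0% = median of the plate's neutral control wells and 100% = double that signal; a rise in the Bmi1 reporter signal indicates esBAF inhibition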
# HSF1 activator: increases HSF-1 driven luciferase reporter signal; NIH3T3-HGL HSF-1 luciferase reporter, MG132, 8 h; 100% = twice DMSO control signal; activation, % at 9 µM; 300,000 tested, 1.7% active; AID 504408;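 active means mean replicate activation of at least 50% with a set share of replicates each reaching 50%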;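 further: 0% = median of the neutral control wells and 100% = twice that signal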
# MITF TRPM1 HTS: increases MITF-driven TRPM1 promoter luciferase signal; SK-MEL-5 TRPM1-promoter luciferase, 24 h; % of positive control, neutral wells = 0; activation, % at 12.5 µM; 300,000 tested, 0.75% active; AID 588334;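 active means mean activation of at least 80% with every replicate also reaching 80%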;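 further: 0% = neutral control wells and 100% = parthenolide positive control wells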
# Starred values were filed as active, the others as inactive; ? = inconclusive; / = no result given.
SMILES,Wnt bcat act,HSF1 inh,esBAF inh,HSF1 activator,MITF TRPM1 HTS
O=C(NCc1ccco1)/C(=C/c1ccc(C(F)(F)F)cc1)c1nc2ccccc2[nH]1,34.2*,18.9,/,41.9,14.0
CC1CC(C)CN(C(=O)c2ccc3c(=O)n(Cc4ccc5c(c4)OCO5)c(=S)[nH]c3c2)C1 (configuration not stated),/,23.3,0.5,65.3*,/
C[C@H]1CN([C@@H](C)CO)S(=O)(=O)c2ccc(C#CCN(C)C)cc2O[C@@H]1CN(C)Cc1ccccc1F,/,/,-5.0,/,/
O=C(c1ccco1)N1N=C(c2ccc(Cl)cc2)CC1c1ccco1 (configuration not stated),1.9,4.4,-5.1,2.9,2.4
COc1ccc(-c2nnc(SC(C)C(=O)Nc3ccc4c(c3)OCCO4)o2)cc1 (configuration not stated),/,9.2,46.2*,34.3,?
COc1ccc(-n2c(-c3cnccn3)n[nH]c2=S)cc1,/,-0.6,-1.6,-3.3,-2.8
CCNC(=O)[C@H]1[C@H](CO)[C@H]2Cn3c(ccc(/C=C/c4ccccc4)c3=O)[C@@H]1N2C(=O)c1ccncc1,/,/,-2.7,/,/
Cc1cc(C)c2c(CN3CCC(C)CC3)cc(=O)oc2c1,19.2,30.1,26.0,?,36.9
Cc1cccc(-c2nnc(SCc3ccccc3)o2)c1,42.5*,12.7,62.5*,49.6,44.2
C[C@H](CO)N1C[C@H](C)[C@H](CN(C)C(=O)NC2CCCCC2)Oc2ccc(NC(=O)Nc3ccc(F)cc3)cc2CC1=O,/,/,-0.7,/,/
COc1ccc(C(NC(=O)c2ccc(=O)[nH]c2)C(=O)Nc2ccc(C(C)C)cc2)cc1 (configuration not stated),0.1,-61.2*,0.0,-72.0,6.4
NNC(=O)COc1ccc(-c2nccc(-c3ccc(F)cc3)n2)cc1,1.9,-26.6,-62.6,-29.5,1.9
Cc1nonc1NC(=O)c1oc2ccc(F)cc2c1C,1.3,6.8,19.3,20.4,12.4
C[C@@H]1CCCCO[C@@H](CN(C)S(=O)(=O)c2ccc(Cl)cc2)[C@@H](C)CN([C@@H](C)CO)C(=O)c2cc(NS(=O)(=O)c3cccs3)ccc2O1,/,/,3.0,/,/
COc1cc(OC)cc(-c2cc3nc(C)c(CCC(=O)NCc4ccccc4)c(C)n3n2)c1,-10.2,-56.5*,-66.7,-53.3,-28.2
Cc1cccc(N=Nc2c(C)c(C#N)c(O)[nH]c2=O)c1,-9.0,20.5,/,54.4*,15.8
O=c1[nH]c2ccccc2n2cnnc12,-2.0,-82.6*,/,-86.4,2.9
CCOC(=O)c1sc(=NC(=O)c2cccc(OC)c2)n(C)c1C,33.2*,21.7,?,33.8,?
CCc1cccc(CC)c1NC(=O)COC(=O)CC1c2ccccc2CCN1S(=O)(=O)c1ccc(F)cc1 (configuration not stated),-2.9,31.3,/,61.8*,-1.6
CCOCCCNC(=S)Nc1ccc2nc(N3CCOCC3)cc(C)c2c1,-1.0,76.2,3.3,125.4*,/
Cc1oc(C(C)(C)C)cc1C(=O)Nc1cccc(C(=O)O)c1,/,10.0,28.5,13.4,55.5
O=C(Nc1ccc(Cl)cc1)Nc1ccc(S(=O)(=O)Nc2ncccn2)cc1,-2.2,-6.4,/,4.6,0.4
CCSc1nc(N)nc(-c2cccs2)c1C#N,-4.4,0.6,49.2*,19.0,29.8
O=C1CCCCCN1Cc1nnc(SCc2nc3ccccc3s2)n1-c1ccccn1,56.9*,-11.8,?,-20.7,/
C=CCNc1nc(N)c(C(=O)c2ccc3c(c2)OCO3)s1,/,/,52.3*,/,45.6
NC(=O)C1CCN(c2nc(-c3cccc(Cl)c3)cs2)CC1,13.4,/,48.9*,/,46.0
C=CCn1c2ccccc2c(=O)c2cc(C#Cc3ccsc3)ccc21,/,10.8,/,9.7,/
COc1c(Br)cc(Br)cc1C(=O)O,/,86.9,0.8,112.5*,/
C[C@H](CO)N1C[C@H](C)[C@H](CN(C)S(C)(=O)=O)Oc2cc(-c3cccc(F)c3)ccc2S1(=O)=O,/,/,-1.6,/,/
Cc1noc(C)c1NC(=O)Nc1ccc2c(c1)C(=O)N(C)[C@H]1CC[C@H](CC(=O)N[C@H]3CCN(Cc4ccccc4)C3)O[C@H]1CO2,/,/,0.1,/,/

# Bioassay records deposited in PubChem by Broad Institute.
